Results on eight compounds are retold here after PubChem BioAssay (Tox21).

Structures are written as SMILES. Values without a mark were called inactive. Inconclusive results are not listed. Activity calls are given as the source filed them. Unless noted, calls follow the shape of the full dose curve.

A short description of assay [1]: Nuclear factor erythroid 2-related factor 2/antioxidant responsive element (Nrf2/ARE) small molecule agonists: qHTS cell viability counter screen in human keratinocytes (AID 1919968; active = well fitted curve in the direction sought with a large enough effect in the repeat runs; an effect the other way counts as inactive or inconclusive; also: nearly all actives have a fitted effect of over 55% in size). The procedure, abridged: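 KeratinoSens cells (HaCaT keratinocytes stably carrying an ARE-luciferase reporter) were seeded at 1,500 cells/well and rested 5 h at 37 C/5% CO2. They were then exposed to compounds in DMSO for 23 h. Viability was read by CellTiter-Fluor fluorescence after 1 h.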
Background: qHTS replaces the single test concentration by a dilution series.

Assay [2] in a line: Nuclear factor erythroid 2-related factor 2/antioxidant responsive element (Nrf2/ARE) small molecule agonists: luciferase reporter gene qHTS assay in human keratinocytes (AID 1919969). Also: nearly all actives have a fitted effect of over 35% in size.
Assay [3] concerns the target Gonadotropin-releasing hormone receptor (Homo sapiens) (UniProt P30968). Briefly: Human gonadotropin-releasing hormone receptor (GnRHR) small molecule agonists, calcium flux assay in GnRHR-HEK293 cells (AID 1920063). Also: nearly all actives have a fitted effect of over 35% in size. The procedure, abridged: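 HEK293 cells stably expressing human GnRHR were plated 18 h at 37 °C, loaded with calcium dye 1 h at 37 °C, then given compound in agonist mode; fluorescence (Ex/Em 480/540) read kinetically for 3 min at 1 s intervals.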
(Calcium assays in cells follow changes in intracellular calcium, usually with a dye or a luminescent sensor.)

In assay [4] the target is KiSS-1 receptor (Homo sapiens) (UniProt Q969F8). Briefly: Human kisspeptin (KISS1R) small molecule agonists, calcium flux assay in KISS1R-HEK293 cells (AID 1920064; active = well fitted curve in the direction sought with a large enough effect in the repeat runs; an effect the other way counts as inactive or inconclusive). The procedure, abridged:
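HEK293 cells stably expressing human KISS1R were plated 18 h at 37 °C, loaded with calcium dye for 1 h at 37 °C, then given compound by pin tool. Fluorescence (Ex/Em 480/540) was read kinetically for 3 min.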

Assay [5] can be described thus: G protein-coupled receptor (GPCR) small molecule agonists, calcium flux assay: HEK293 wild type cell line counter screen (AID 1920065). The procedure, abridged: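 Cells were plated and cultured 18 h at 37 C/5% CO2, then loaded with calcium dye for 1 h at 37 C. Compounds in DMSO were pin-transferred in agonist mode, and fluorescence (Ex/Em 480/540) was read kinetically for 3 min at 1 s intervals.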

Assay [6] can be described thus: p53 small molecule agonists, cell-based qHTS assay with human liver microsomes: qHTS cell viability counter screen (AID 1963579). Also: nearly all actives have a fitted effect of over 45% in size. A digest of the protocol:
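Metabolic activation used human liver microsomes and NADPH, both 0.5 mg/mL final, over 16 hours at 37 C on p53RE-bla cells (4,000/well). Cytotoxicity measured by CellTiter-Glo luminescence, 30 min at room temperature.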

A short description of assay [7]: p53 small molecule agonists, cell-based qHTS assay with rat liver microsomes: qHTS cell viability counter screen (AID 1963580). Also: nearly all actives have a fitted effect of over 45% in size. A digest of the protocol:
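In HCT-116 cells carrying a p53 response element-bla reporter, compounds were metabolically activated in situ by rat liver microsomes with NADPH over 16 h. Cell ATP content then served as the cytotoxicity measure.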

Assay [8] in a line: p53 small molecule agonists, cell-based qHTS assay: qHTS cell viability counter screen (AID 1963581). Also: nearly all actives have a fitted effect of over 45% in size. Also: potency is read from the fitted curve at half-maximal effect. A digest of the protocol: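 p53RE-bla HCT-116 cells were exposed to compounds for 16 h at 37 C; after the beta-lactamase FRET read in the same wells, CellTiter-Glo was added and luminescence (intracellular ATP) read after 30 min at room temperature.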
The target in assay [9] is 5-hydroxytryptamine receptor 2A (Homo sapiens) (UniProt P28223). In words: 5-hydroxytryptamine receptor 2A (HTR2A) small molecule antagonists, cell-based qHTS assay (AID 1963586). Also: nearly all actives have a fitted effect of over 45% in size. A digest of the protocol:
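Antagonist-mode intracellular calcium assay: DOI (4 nM) added after 5 min compound pre-incubation at room temperature to dye-loaded HTR2A-CHO cells. Fluorescence followed for 3 min, sampled every second.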

Assay [10] shares this target. Briefly: 5-hydroxytryptamine receptor 2A (HTR2A) small molecule agonists, cell-based qHTS assay (AID 1963587). Also: nearly all actives have a fitted effect of over 30% in size. The procedure, abridged:
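HTR2A-CHO cells, plated 18 h at 37 C/5% CO2, dye-loaded 1 h at 37 C; compounds in DMSO added by pin tool (agonist mode). Intracellular calcium flux read as kinetic fluorescence on FDSS over 2 min at 1 s intervals.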

In assay [11] the target is Muscarinic acetylcholine receptor M1 (Homo sapiens) (UniProt P11229). Briefly: Cholinergic receptor muscarinic 1 (CHRM1) small molecule antagonists, cell-based qHTS assay (AID 1963588). Also: nearly all actives have a fitted effect of over 40% in size. A digest of the protocol: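 CHRM1-CHO calcium-flux assay, antagonist mode. Cells were seeded 18 h, dye-loaded 1 h at 37 C and given compound for 5 min at RT, then acetylcholine was added at 50nM. FDSS fluorescence was read 3 min; 15 concentrations, three runs.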
Muscarinic acetylcholine receptor M1 (Homo sapiens), sequence (P11229 whole entry, looked up): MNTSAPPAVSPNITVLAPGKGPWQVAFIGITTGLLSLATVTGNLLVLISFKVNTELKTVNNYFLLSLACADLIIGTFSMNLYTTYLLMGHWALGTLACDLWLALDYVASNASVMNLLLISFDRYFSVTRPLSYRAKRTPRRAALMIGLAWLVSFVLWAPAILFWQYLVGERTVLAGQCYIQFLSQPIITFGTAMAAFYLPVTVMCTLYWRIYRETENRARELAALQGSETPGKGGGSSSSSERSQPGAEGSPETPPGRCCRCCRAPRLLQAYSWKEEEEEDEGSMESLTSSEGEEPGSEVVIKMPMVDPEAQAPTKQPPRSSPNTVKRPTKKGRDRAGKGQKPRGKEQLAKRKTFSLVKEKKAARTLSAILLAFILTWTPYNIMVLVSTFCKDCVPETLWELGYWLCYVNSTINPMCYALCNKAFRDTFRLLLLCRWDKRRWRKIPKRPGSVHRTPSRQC

Assay [12] is described as follows: cAMP Responsive Elements (CRE) small molecule agonists, cell-based qHTS assay (AID 1963590). A digest of the protocol:
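CRE-bla HEK 293T cells in DMEM with 10% dialyzed FBS, NEAA, pyruvate and 25 mM HEPES were plated 18 h at 37 C/5% CO2, then exposed to compounds in DMSO for 3 h before LiveBLAzer B/G FRET substrate addition.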

The target in assay [13] is Beta-2 adrenergic receptor (Homo sapiens) (UniProt P07550). In words: Adrenergic beta2 receptor (ADRB2) small molecule antagonists, cell-based qHTS assay (AID 1963592). Also: series mostly up to about 92 µM; nearly all actives have a fitted effect of over 50% in size. A digest of the protocol: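 Cells (CHO, stable ADRB2 overexpression) incubated 18-20hr at 37C; compounds added from DMSO; agonist mix (1nM isoproterenol, 100uM IBMX, 25uM Ro-20-1724) added; 0.5hr RT; d2-cAMP and anti-cAMP-cryptate added; 1hr RT; 665/615 nm read.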
Beta-2 adrenergic receptor (Homo sapiens), sequence (P07550 whole entry, looked up): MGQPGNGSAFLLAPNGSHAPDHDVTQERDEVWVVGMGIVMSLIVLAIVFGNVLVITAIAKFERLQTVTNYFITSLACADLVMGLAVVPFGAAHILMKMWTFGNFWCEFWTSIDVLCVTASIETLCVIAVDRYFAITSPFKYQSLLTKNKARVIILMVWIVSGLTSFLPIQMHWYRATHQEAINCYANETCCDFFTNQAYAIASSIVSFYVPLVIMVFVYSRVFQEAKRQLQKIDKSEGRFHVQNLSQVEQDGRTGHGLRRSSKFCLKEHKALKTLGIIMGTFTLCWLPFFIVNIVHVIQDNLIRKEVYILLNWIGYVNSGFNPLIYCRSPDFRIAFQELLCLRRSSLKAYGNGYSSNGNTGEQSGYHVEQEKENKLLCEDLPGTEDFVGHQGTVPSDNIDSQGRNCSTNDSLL

Assay [14] has the same target. Briefly: Adrenergic beta2 receptor (ADRB2) small molecule agonists, cell-based qHTS assay (AID 1963593).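 Also: CHO cells stably overexpressing human ADRB2.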 A digest of the protocol:
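CHO cells stably over-expressing ADRB2 were plated overnight at 37C, then dosed with compounds plus a stimulation mix containing 100uM IBMX and 25uM Ro-20-1724 for 0.5hr at room temperature. cAMP was measured by HTRF competition, 1hr.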

Assay [15] deals with D(2) dopamine receptor (Homo sapiens) (UniProt P14416). Briefly: Dopamine D2 receptor (DRD2) small molecule agonists, cell-based qHTS assay (AID 1963594). Also: nearly all actives have a fitted effect of over 35% in size. A digest of the protocol:
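HEK293 cells stably expressing DRD2 were cultured 24 h at 37 C, then given Ro20-1724 (0.1 mM final) and compounds for 10 min at room temperature. NKH477 (200nM) was then added for 30 min. cAMP was read by HTRF.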

For assay [16] the target is unchanged. In words: Dopamine D2 receptor (DRD2) small molecule antagonists, cell-based qHTS assay (AID 1963595; active = well fitted inhibition curve with a large enough effect in the signal ratio in the repeat runs, with a control signal flat; the % refers to the signal ratio). The procedure, abridged: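 In this cell-based antagonist screen, compounds act for 10 min at room temperature before a 30 min challenge with 12 nM quinpirole and 200 nM NKH477. cAMP is quantified by HTRF competition in DRD2-HEK293 cells containing 0.1 mM Ro20-1724.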

The target in assay [17] is Muscarinic acetylcholine receptor M1 (Homo sapiens) (UniProt P11229). Briefly: Cholinergic receptor muscarinic 1 (CHRM1) small molecule agonists, cell-based qHTS assay (AID 1963589). Also: nearly all actives have a fitted effect of over 35% in size. A digest of the protocol:
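CHO cells stably expressing human CHRM1, seeded 18 h at 37 C/5% CO2, dye-loaded 1 h at 37 C, then given compound in agonist mode; intracellular calcium fluorescence read kinetically at 1 s intervals. Fifteen concentrations, three independent runs.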

A short description of assay [18]: cAMP Responsive Elements (CRE) small molecule antagonists, cell-based qHTS assay (AID 1963591; active = well fitted inhibition curve with a large enough effect in the signal ratio in the repeat runs, not every such curve was filed as active; the % refers to the signal ratio). A digest of the protocol:
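CRE-bla HEK293T cells were plated 18 h at 37 °C/5% CO2, pinned with compound in DMSO, then stimulated with NKH477 at 0.25 uM final for 3 h. LiveBLAzer B/G FRET substrate was added and plates incubated 2 h at room temperature.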

5-hydroxytryptamine receptor 2A (Homo sapiens), sequence (P28223 whole entry, looked up): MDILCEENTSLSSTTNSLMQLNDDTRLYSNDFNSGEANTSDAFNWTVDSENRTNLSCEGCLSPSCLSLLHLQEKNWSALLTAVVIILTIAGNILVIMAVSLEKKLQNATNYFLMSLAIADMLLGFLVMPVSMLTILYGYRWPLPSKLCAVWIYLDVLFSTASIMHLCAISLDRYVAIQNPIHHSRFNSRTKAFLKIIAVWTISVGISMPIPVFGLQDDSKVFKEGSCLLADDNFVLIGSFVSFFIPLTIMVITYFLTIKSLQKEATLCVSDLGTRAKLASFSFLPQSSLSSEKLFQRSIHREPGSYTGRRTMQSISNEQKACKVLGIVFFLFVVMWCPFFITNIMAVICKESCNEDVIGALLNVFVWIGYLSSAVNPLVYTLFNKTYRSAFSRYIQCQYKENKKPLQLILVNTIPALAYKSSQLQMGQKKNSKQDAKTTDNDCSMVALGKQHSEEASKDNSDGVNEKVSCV
KiSS-1 receptor (Homo sapiens), sequence (Q969F8 whole entry, looked up): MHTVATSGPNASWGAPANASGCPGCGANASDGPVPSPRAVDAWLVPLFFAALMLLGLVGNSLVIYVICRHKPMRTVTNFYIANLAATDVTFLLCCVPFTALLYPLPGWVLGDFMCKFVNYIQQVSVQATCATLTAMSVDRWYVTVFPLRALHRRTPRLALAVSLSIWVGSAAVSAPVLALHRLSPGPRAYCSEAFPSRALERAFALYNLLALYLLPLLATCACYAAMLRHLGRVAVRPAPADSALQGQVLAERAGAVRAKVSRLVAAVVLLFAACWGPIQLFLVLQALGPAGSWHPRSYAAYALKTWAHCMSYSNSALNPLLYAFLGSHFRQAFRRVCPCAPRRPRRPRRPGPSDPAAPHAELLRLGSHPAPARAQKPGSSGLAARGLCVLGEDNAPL
D(2) dopamine receptor (Homo sapiens), sequence (P14416 whole entry, looked up): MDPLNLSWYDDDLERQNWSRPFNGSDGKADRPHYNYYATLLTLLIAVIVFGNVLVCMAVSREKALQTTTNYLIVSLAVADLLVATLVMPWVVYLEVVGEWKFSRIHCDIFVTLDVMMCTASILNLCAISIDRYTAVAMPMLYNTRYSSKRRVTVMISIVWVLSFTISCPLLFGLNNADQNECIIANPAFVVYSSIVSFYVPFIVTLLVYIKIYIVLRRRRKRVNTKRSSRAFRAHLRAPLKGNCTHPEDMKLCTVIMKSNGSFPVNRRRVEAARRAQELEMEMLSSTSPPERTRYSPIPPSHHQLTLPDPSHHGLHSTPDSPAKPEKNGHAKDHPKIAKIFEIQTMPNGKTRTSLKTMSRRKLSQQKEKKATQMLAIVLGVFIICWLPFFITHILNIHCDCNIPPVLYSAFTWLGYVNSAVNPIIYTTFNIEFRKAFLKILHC
Gonadotropin-releasing hormone receptor (Homo sapiens), sequence (P30968 whole entry, looked up): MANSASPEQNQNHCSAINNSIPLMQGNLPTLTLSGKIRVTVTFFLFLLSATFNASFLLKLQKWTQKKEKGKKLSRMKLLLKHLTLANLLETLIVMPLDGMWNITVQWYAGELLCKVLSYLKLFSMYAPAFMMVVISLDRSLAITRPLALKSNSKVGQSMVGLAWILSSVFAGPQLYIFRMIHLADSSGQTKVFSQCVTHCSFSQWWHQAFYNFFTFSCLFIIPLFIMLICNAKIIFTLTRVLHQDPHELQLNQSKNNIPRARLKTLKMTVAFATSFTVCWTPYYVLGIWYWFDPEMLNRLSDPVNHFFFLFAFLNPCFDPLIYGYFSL

As to `CCCC1CCC(=O)CC1`, the Potency result in assay [1], in assay [2], in [3], in [4], in [5] and in assay [6] was “inactive” throughout. The Potency result in assay [7], in [8], in assay [9], in [10], in assay [11] and in assay [12] was “inactive” throughout. The Potency entry in [13], in assay [14], in [15] and in [16] was “inactive” in each case.

Turning to `Cc1ccc(N)cc1S(=O)(=O)O`, the Potency entry in assay [1], in assay [2], in assay [3], in [4], in assay [5] and in [6] was “inactive” each time. Besides, the Potency result in [7], in assay [8], in assay [9], in assay [10], in [17] and in assay [12] was “inactive” in each case. In addition, the Potency result in [18], in assay [13], in assay [14], in assay [15] and in [16] was “inactive” throughout.

Take `Cn1cnc2c(=O)[nH]c(N)nc21`: the Potency result in [1], in assay [2], in assay [3], in [4], in assay [5] and in assay [6] was “inactive” throughout. In addition, the Potency entry in [7], in assay [8], in assay [9], in [10], in assay [17] and in assay [12] was “inactive” throughout. The Potency result in assay [18], in assay [13], in assay [14], in assay [15] and in [16] was “inactive” in each case.

`N#CCCNCCC#N`: the Potency result in [1], in assay [2], in assay [3], in [4], in assay [5] and in [6] was “inactive” throughout. Moreover, the Potency entry in [7], in assay [8], in [9], in [10], in [11] and in [12] was “inactive” throughout. The Potency result in assay [18], in assay [13], in assay [15] and in [16] was “inactive” throughout.

As for `CCOc1ccc2[nH]cc(C(=O)NCc3ccccc3)c(=O)c2n1`, the Potency result in assay [1], in assay [2], in [3], in assay [4], in assay [5] and in [6] was “inactive” in each case. For the same compound, the Potency result in assay [7], in [8], in [9], in assay [10], in assay [11] and in [17] was “inactive” each time. Moreover, the Potency result in assay [13], in assay [14], in assay [15] and in assay [16] was “inactive” each time.

With `O=C(Nc1ccccc1)OCC(CN1CCCCC1)OC(=O)Nc1ccccc1` (stereo not drawn), the Potency entry in assay [1], in assay [2], in assay [3], in [4], in assay [5] and in assay [6] was “inactive” throughout. Besides, the Potency entry in [7], in [9], in [10], in assay [11], in assay [17] and in assay [18] was “inactive” in each case. Moreover, the Potency result in [13], in [15] and in assay [16] was “inactive” in each case. Also, the Potency in assay [8] was 12.6 µM (active).

On to `CC(C)COC(=O)COc1ccc(Cl)cc1Cl`, for which the Potency entry in assay [1], in assay [2], in assay [3], in assay [4], in [5] and in [6] was “inactive” each time. In addition, the Potency entry in [7], in assay [8], in [9], in [10], in [11] and in [17] was “inactive” each time. The Potency result in [13] and in assay [15] was “inactive” in each case.

As for `C[C@H]1COc2c(C3(N)CC3)c(F)cc3c(=O)c(C(=O)O)cn1c23`, the Potency result in assay [1], in [2], in [3], in assay [4], in assay [5] and in assay [6] was “inactive” in each case. For the same compound, the Potency entry in assay [7], in assay [8], in assay [9], in assay [10], in [11] and in [17] was “inactive” throughout. The Potency result in assay [13], in assay [14], in assay [15] and in [16] was “inactive” throughout.
